# An excerpt weighted towards active compounds, which were near 2% of everything screened.
# LYPLA1 inh – LYPLA1 inhibitors, primary screen, counter-screen for PME1 inhibitor project, biochemical, fluorescence polarization, FP-Rh probe ABPP; inhibition, % at 5.9 µM; recombinant LYPLA1; hit rate 0.16% among 320,000; Acyl-protein thioesterase 1 (Homo sapiens), O75608;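 active = inhibition above the mean of all tested compounds plus 3 SD, set per campaign, cut at about 14% in these data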;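 note: inhibitors block serine hydrolase probe labeling of LYPLA1 so polarization falls; 0% = enzyme with DMSO and 100% = wells lacking LYPLA1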
# GSTO1 inh – inhibitors of recombinant GSTO1, primary screen, counter-screen for RBBP9 inhibitor project, biochemical, fluorescence polarization; Glutathione S-transferase omega-1 (Homo sapiens), P78417; activity-based probe fluorescence polarization; inhibition, % at 5.96 µM; hit rate 1.1% among 300,000;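 active = inhibition above the campaign mean inhibition plus 3 SD, cut at about 35% in these data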;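 note: 0% = GSTO1-1 with DMSO and 100% = wells lacking GSTO1-1 enzyme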
# PREPL inh – PREPL enzyme inhibitors, primary screen, biochemical, fluorescence polarization; recombinant PREPL, fluorescence polarization activity-based probe; hit rate 0.68% among 320,000; Prolyl endopeptidase-like (Homo sapiens), Q4J6C6; inhibition, % at 5.96 µM; in the data active = inhibition above about 43%;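 note: 0% = enzyme with DMSO and 100% = wells lacking enzyme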
# LYPLA2 counter – LYPLA2 inhibitors, primary screen, counter-screen for PME1 inhibitor project, biochemical, fluorescence polarization, FP-Rh probe ABPP; hit rate 0.38% among 320,000; recombinant LYPLA2; Acyl-protein thioesterase 2 (Homo sapiens), O95372; inhibition, % at 5.9 µM;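 active = inhibition above the screen-wide mean plus 3 SD, limit set per campaign, cut at about 26% in these data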;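 note: 0% = LYPLA2 with DMSO and 100% = wells lacking LYPLA2 enzyme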
# Target sequence (O95372 whole entry, looked up): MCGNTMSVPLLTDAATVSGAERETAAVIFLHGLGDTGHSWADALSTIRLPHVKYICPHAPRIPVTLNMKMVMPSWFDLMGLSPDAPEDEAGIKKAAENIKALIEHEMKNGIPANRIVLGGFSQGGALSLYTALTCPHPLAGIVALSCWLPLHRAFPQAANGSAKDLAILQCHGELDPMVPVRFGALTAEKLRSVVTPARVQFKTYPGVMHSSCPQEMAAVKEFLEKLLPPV
# Fam108B inh – mouse Fam108B serine hydrolase inhibitors, primary screen, counter-screen for RBBP9 inhibitor project, biochemical, fluorescence polarization; recombinant Fam108B, FP-Rh probe fluorescence polarization; inhibition, % at 9.51 µM; hit rate 0.33% among 300,000; AID 1947, 2009;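 active = inhibition above the screen mean inhibition plus 3 SD, computed separately per campaign, cut at about 18% in these data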;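 note: inhibitors lower polarization as less probe binds the enzyme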
# PME-1 primary – PME-1 inhibitors via competitive probe labeling, primary screen, biochemical, fluorescence polarization, FP-Rh probe, HTS; recombinant PME-1; inhibition, % at 5.9 µM; hit rate 0.53% among 320,000; AID 2130, 2009; Protein phosphatase methylesterase 1 (Homo sapiens), Q9Y570;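 active = inhibition above the campaign mean of all compounds plus 3 SD, cut at about 26% in these data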;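 note: competitive labeling of PME-1 active site by serine hydrolase directed probe; 0% = PME-1 with DMSO and 100% = wells lacking PME-1 enzyme; inhibitors block probe labeling so polarization falls and inhibition rises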
# Target sequence (Q9Y570 whole entry, looked up): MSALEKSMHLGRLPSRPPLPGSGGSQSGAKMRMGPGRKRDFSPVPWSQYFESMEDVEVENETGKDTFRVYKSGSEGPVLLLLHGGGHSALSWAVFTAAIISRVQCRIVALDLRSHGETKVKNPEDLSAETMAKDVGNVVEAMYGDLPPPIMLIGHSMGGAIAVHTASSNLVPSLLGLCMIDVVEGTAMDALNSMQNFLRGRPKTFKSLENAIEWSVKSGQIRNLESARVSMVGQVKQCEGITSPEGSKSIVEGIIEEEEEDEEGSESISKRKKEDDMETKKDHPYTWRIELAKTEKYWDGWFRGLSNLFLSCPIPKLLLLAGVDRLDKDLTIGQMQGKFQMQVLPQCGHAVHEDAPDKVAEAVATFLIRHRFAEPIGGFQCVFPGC
# Fam108b inh conf – mouse Fam108b serine hydrolase inhibitors, confirmation, counter-screen for RBBP9 inhibitor project, biochemical, fluorescence polarization, triplicate. AID 1978, 2009. shares compounds with Fam108B inh. recombinant Fam108b, FP-Rh probe fluorescence polarization. hit rate 44% among 930. inhibition, % at 9.51 µM;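 active = inhibition above a limit from the primary screen, the mean over all compounds plus 3 SD, cut at about 19% in these data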;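 note: 0% = median of active Fam108b wells and 100% = catalytically dead S170A mutant; inhibitors free the probe so polarization falls as inhibition rises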
# Fam108b ABPP HTS – inhibition of mouse Fam108b by HTS hits, late-stage follow-up, biochemical, gel-based ABPP, soluble recombinant form | hit rate 44% among 260 | fluorophosphonate probe | inhibition, % at 20 µM | shares compounds with Fam108B inh; in the data active = inhibition above about 40%
# An asterisk follows results filed as active; x = no result shown.
SMILES,LYPLA1 inh,GSTO1 inh,PREPL inh,LYPLA2 counter,Fam108B inh,PME-1 primary,Fam108b inh conf,others
CN(c1ccccc1)c1ccc(/C=C(\CCC(=O)O)c2nc3ccccc3s2)cc1[N+](=O)[O-],6.2,34.3,21.2,23.1,20.2*,10.9,13.8,
Cc1cccnc1Nc1nc(-c2ccc(O)cc2O)cs1,0.3,16.5,5.7,-4.8,18.3*,22.9,10.2,
O=C(O)c1ccc(N/N=C/C2=C(N3CCOCC3)C(=C\c3ccccc3)/CC2)cc1,-2.7,26.8,-0.1,4.3,18.9*,4.3,22.0*,
COc1cccc(C(=O)COc2cccc(NC(=O)c3cccc([N+](=O)[O-])c3)c2)c1,-12.8,-34.6,-19.8,-2.1,24.4*,22.5,23.6*,
O=C(Nc1nccs1)C1CC=CCC1 (centres undefined),4.9,4.3,3.6,6.3,1.9,-1.6,x,
Cc1nn(-c2ccccc2)c(N2CCCC2)c1/C=N/NC(=O)c1cccc(S(=O)(=O)Nc2ccc(Cl)cc2)c1,-14.4,-33.5,14.2,-18.3,21.9*,15.0,-6.2,
COc1ccc2nc(-n3c(O)c(C4=c5ccccc5=NC4=O)[nH]c3=S)sc2c1,-5.8,30.5,12.5,1.7,37.1*,53.8*,36.1*,Fam108b ABPP HTS=0.0
O=C(CN1CCN(Cc2ccccc2F)CC1)Nc1ccccc1Cl,-2.8,-0.3,14.0,0.2,2.4,-2.0,x,
O=c1[nH]n2c(=O)c3c([nH]c2c1N=Nc1cccc(Cl)c1)CCC3,7.7,12.3,26.8,4.5,20.8*,56.2*,14.8,
Cc1cccc(N=Cc2nc(-c3ccccc3Br)oc2O)n1,x,x,x,x,x,x,x,Fam108b ABPP HTS=50.0*
CC(C)(C)c1ccc(S(=O)(=O)N2CCN(C(=O)C3=COCCO3)CC2)cc1,1.1,x,-24.9,4.0,x,5.2,x,
COc1cc2c(cc1NC(=O)Nc1cccc(C)c1)oc1ccccc12,-11.6,-2.6,6.0,5.6,22.5*,35.8*,8.1,
Cc1onc(-c2ccccc2Cl)c1C(=O)N1CCC(C)CC1,0.8,8.3,-0.6,-0.4,2.0,6.3,x,
Cc1ccc2[nH]cc(C(=O)CN3CCN(C)CC3)c2c1,-1.9,17.6,5.6,-0.5,-0.5,-10.8,x,
COc1cc([C@H]2c3c(cc(OC)c(O)c3OC)C[C@@H](CO)[C@@H]2CO[C@@H]2O[C@H](CO)[C@@H](O)[C@H](O)[C@H]2O)cc(OC)c1O,0.5,4.5,-2.9,-0.1,1.2,-5.1,x,
COc1cc(/C=C2/C(=N)N3C(=NC2=O)SN=C3S(C)(=O)=O)ccc1OS(=O)(=O)c1ccccc1,-5.1,-36.8,2.1,-6.4,-8.8,-1.9,x,
CC(NC(=O)Cc1ccccc1)C1COc2ccccc2O1 (centres undefined),1.9,3.4,-2.6,5.1,124.7*,1.0,-0.9,
Cn1c(SCC(=O)N2CCOCC2)nc2c(c1=O)SCC2,-8.5,-10.6,1.4,-4.8,1.4,5.1,x,
O=C(N/N=C/c1ccc(O)cc1)c1cccc(N/N=C/c2ccc(O)cc2)c1,-13.6,-14.9,22.1,-0.8,55.6*,30.8*,47.6*,
COc1ccc(OC)c(/C=C/C(=O)NCCc2nc3ccccc3[nH]2)c1,-0.3,3.5,3.7,6.4,1.1,2.4,x,
Cc1ccc(C)c(-n2c3nc(=O)[nH]c(=O)c-3cc3cc([N+](=O)[O-])ccc32)c1,5.7,-10.3,20.3,10.0,26.2*,36.0*,34.9*,Fam108b ABPP HTS=70.0*
Cc1cccc(NCc2ccc(Br)cc2)n1,-1.0,-0.6,-1.9,2.9,6.0,3.9,x,
O=C(COc1cc2oc(=O)c3c(c2cc1Cl)CCC3)NCC(O)c1ccccc1 (centres undefined),-2.7,-6.2,13.2,9.1,-1.9,-5.9,x,
O=[N+]([O-])c1cc(Cl)cc(C=NNC(=S)Nc2ccc(S(=O)(=O)N3CCOCC3)cc2)c1O,x,x,x,x,x,x,x,Fam108b ABPP HTS=0.0
Cc1ccccc1C(=O)NC(=S)Nc1ccccc1N1CCCC1,-1.0,13.3,2.2,-7.3,1.9,5.1,x,
SMILES,LYPLA1 inh,GSTO1 inh,PREPL inh,LYPLA2 counter,Fam108B inh,PME-1 primary,Fam108b inh conf,others
CCCCC(CCC(=O)O)(C(=O)OCC)c1csc(Nc2ccccc2)n1 (centres undefined),-1.1,-5.6,0.1,-9.4,-2.2,-2.3,x,
Oc1ccc(-c2csc(Nc3ccccn3)n2)c(O)c1,-3.1,9.3,17.5,-2.8,19.1*,14.1,12.1,
Cc1cccc2c(N=Nc3ccc(S(=O)(=O)Nc4ccc(Cl)cc4)cc3[N+](=O)[O-])c(O)[nH]c12,-9.4,-40.6,23.9,-1.6,20.2*,23.0,-22.5,
Cc1ccc(NC2=C(NC(=O)c3ccccc3)C(=O)c3ccccc3C2=O)cc1Cl,0.6,61.8*,19.4,2.9,7.6,10.1,x,
O=C(CCCN1C(=O)c2cccc3cccc(c23)C1=O)NCc1cccs1,-5.5,3.6,-15.7,-7.0,21.9*,0.9,27.3*,
NS(=O)(=O)c1ccc(Nc2nc(-c3ccc(O)cc3O)cs2)cc1,-9.3,8.1,17.0,0.0,22.6*,11.8,98.6*,Fam108b ABPP HTS=35.0
COc1cc(NC(=O)c2cc3ccccc3cc2O)c(OC)cc1Cl,-13.3,-5.2,8.9,1.3,29.7*,42.0*,14.2,
O=S(=O)(c1ccc(N2CCC(c3ccc(Cl)cc3)=N2)cc1)N(CCO)CCO,9.3,12.8,35.0,12.1,3.1,5.7,x,
COc1cccc(CN(C)C(=O)CSc2nc3ccccc3[nH]2)c1OC,0.4,10.7,-5.5,7.5,-0.4,-6.0,x,
COCC(=O)Nc1c(C(=O)Nc2ccc3c(c2)OCO3)oc2ccccc12,-2.6,2.1,4.7,-2.9,5.9,-3.2,x,
COc1ccc(C)cc1-n1c(C)cc(C=O)c1C,-2.6,3.5,0.1,-8.1,-2.4,-13.0,x,
CCOC(=O)/C(=N\Nc1ccc(Cl)cc1)c1csc(Nc2ccccc2)n1,-5.0,2.4,11.0,5.2,20.7*,29.2*,27.2*,
CCCC(=O)Nc1nc(C)c(-c2csc(Nc3cc(OC)ccc3OC)n2)s1,-8.8,-0.2,19.4,-14.9,10.4,19.9,x,
Cc1cccc(/N=C/c2nc(-c3ccccc3Br)oc2O)n1,3.0,-7.9,7.0,19.6,27.1*,4.5,36.9*,
COc1ccccc1NC(=O)c1cc2cc(Br)ccc2cc1O,-16.6,-8.6,16.4,-5.8,38.1*,7.3,17.7,
COc1cccc(CNCc2cccnc2)c1OCc1ccccc1,-2.0,-0.3,-19.4,-0.2,-1.9,-3.7,x,
O=C(O)CCCN1C(=O)/C(=C\c2ccc(-c3nc4ccccc4s3)o2)SC1=S,2.3,22.0,5.8,9.1,19.5*,-4.8,11.3,

# Source: PubChem (The Scripps Research Institute Molecular Screening Center)
